Drawing on the supplement of paper PMC6555819, this text covers PBM binding z-score for 40 sequences.

The subject of the assay is RARg homodimer (NR concentration 270 nM). The assay can be described thus: PBM binding z-score (relative to random genomic background probes); higher = stronger binding; sequences stand for … in GC…GCGATTGACAGCGTAGAATGAAGG
The gist of the method: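 Binding buffer was PBS pH 7.4 with 2% milk, 0.02% Triton X-100, 1 mM DTT, 0.2 mg/mL BSA and 0.4 mg/ml salmon testes DNA. In it, ligand-free nuclear receptor dimers were incubated 1 h on custom Agilent 4×180K protein-binding microarrays carrying double-stranded probes. Antibodies against each partner (one per run) detected binding, and z-scores were calculated against random background probes after regression normalization of scanned fluorescence.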
For the sequence CCGACTGGGGAAAAGGTTACCATACTCAGTACGA, the PBM binding z-score was 0.901.

Consider CAAACGAGGGCATGAGTTGATAGCAAATGCCGAT, for which the PBM binding z-score was found to be 1.79.

In turn, TTACCAAAGTGAGCTGAGGTCGTTGATCCAACTC gave a PBM binding z-score of -0.105.

With TCGAGTAGGTTAGTGGCATTCAGAATGGCGTCGA, the PBM binding z-score was -0.516.

On to CCAGACAGGTGAGAAGGTAATTCAGCCTCGATTA, for which the PBM binding z-score was 0.401.

Regarding CGTCCAAGGTCAGCAGGTCAGTGTAAGCGACGTG, the PBM binding z-score was found to be 6.61.

Consider GCAGACAGGTGAAACGAAGGTAACTCAGGGTGGC, for which the PBM binding z-score turned out to be 0.315.

Turning to GCGATTGGGGCATCAGCAGGTTACCATAACTTAA, the PBM binding z-score came to 0.543.

For the sequence CCTTACGGGTCACTCCGGGTTATAGCATCGGAGT, the PBM binding z-score came out at 4.12.

On to CCTAGCAGGCCTATCTGGGTCACTCAAGGCTTGA, for which the PBM binding z-score amounted to 0.616.

The sequence ACTCGGAGCACAAAGGTCAGAGCTACGCCAGTGA gave a PBM binding z-score of 5.11.

AGAGTGAGGTTAAGATCAGGGAAACAGAATACAT had a PBM binding z-score of 1.68.

For the sequence CAAACTAGGTCGCGAAAGGTCAAAGTCGAATGAC, the PBM binding z-score was 6.26.

As for CAAACTAGGTCTAAGGTCAAAGTCGAGCCAACCA, the PBM binding z-score came to 4.08.

With GATACAGGGTCAAGGCCAGAGTTCGCGTATTGAT, the PBM binding z-score came to 5.19.

As for CCTACTAGGCCACGAAAGGTCATTGATTCAGTGA, the PBM binding z-score is 4.91.

Take AGAATGAGGTTAAGATCAGGGACACAGAATACAT: the PBM binding z-score came out at 2.14.

For the sequence TCTTGTAGATCTAGCAGGTTAAGAAAGCCTGAGT, the PBM binding z-score was -0.19.

CCGAGTAGGTTATAGGGCATTCAGGCAACGGTGA came in with a PBM binding z-score of 0.848.

Sequence TAGCCTAGGTCTTTCAGGGGCCAGTATAGAAAGC yielded a PBM binding z-score of 0.295.

CCTGGTAGGTCAATGGTCAGCTAAAGCAGCTCGC registered a PBM binding z-score of 4.04.

Consider CCTACTGTGCCAAGGTCATTGATCAGTCAAAGCA, for which the PBM binding z-score amounted to 3.24.

TCTCGTTGGTCAAAGGTCACACACTCGAAATGCG returned a PBM binding z-score of 6.09.

Take TAGCCTAGGTCATTGGGCCACTATAGTACGCATC: the PBM binding z-score was 4.24.

The sequence TAGCCTAGGTCATTCAGTGGCCAGTATAGAAAGC showed a PBM binding z-score of 3.96.

For TGAATGAGGTTATAAGATGAGGGAACGTTGCAAA, the PBM binding z-score came out at 1.12.

In the case of CAAACTAGGCCAAAGGTCAAAGTCGAGCCAACCA, the PBM binding z-score stood at 5.59.

For the sequence GCAGGCAGGTGAAACGCAGGTAACTCAGGGTGGC, the PBM binding z-score is 0.484.

Sequence CTCGAAAGGTCGGTTGAGGTTAGTATACGGATAA had a PBM binding z-score of 3.08.

CCAACTAGGTCAAGGACAGTGAATCTCCGCACGC displayed a PBM binding z-score of 4.42.

The sequence CCGACTGGGGCATAAAGGTTACCATACCATCCGG displayed a PBM binding z-score of 1.79.

For the sequence ACTAGTTGGTCAGCTGAGGTCAGACACAATTCGG, the PBM binding z-score was determined as 3.57.

AGTCAAAGTTCATCTAGGTACCGTAAGATATGCT registered a PBM binding z-score of 5.76.

Sequence CCGACAGGGGCAAAGGTTACCATACTCAGTACGA yielded a PBM binding z-score of 2.17.

On to CCTATTGGGCCATTCAGAGGTCATTGATCATATG, for which the PBM binding z-score was 3.34.

In the case of CCTATTAGTTGACCCTAAGGGCAACCGAAGCTCG, the PBM binding z-score is 2.5.

Take AGTCAAAGTTCCCTAGGTAACGTAAGATTCAGCT: the PBM binding z-score was 0.31.

Sequence TGTAGCAGGCCAGAGGGTCACTCAAGAGGTACGG gave a PBM binding z-score of 2.7.

With TAGCCTTGGTCAGATCGGGCCAGTATACGCTATA, the PBM binding z-score turned out to be 0.118.

ATCCCTAGGTAAAGTTCAGTGAAAGATCGATAGA returned a PBM binding z-score of 1.95.
